Measured values as given in PubChem BioAssay AID1159580 (chemical genetic matrix, 2015).
Where “and” joins values, the source holds several entries; their conditions need not be identical. Equal values may be shown once. The whole screen tested about 5,500 compounds, of which about 2,000 (36%) were called active. Not shown: some 18% with an inconclusive outcome. Rule as the data show it: active = normalized growth mostly below about 0.91 (no sharp cut-off); inconclusive = no clear call, values can overlap the other calls; inactive = mostly above about 0.92. The list shows a part of the results.

Assay: chemical genetic growth profiling, strain panel (AID 1159580);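 also: tested at 20 µM; growth read once vehicle control cultures reached saturation at 30 °C; 1 = growth at the plate median or of vehicle wells; lower values mean less growth of the strain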
Details: S. cerevisiae deletion strains, growth OD

Measured: normalized growth

CC(C)(C)CC(C)(C)c1ccc(OCCOCC[N+](C)(C)Cc2ccccc2)cc1
0.995 (inactive) and 0.14 (active): locus YHR030C, strain SLT2, stronger effect = lower value
active: locus YAL021C, strain ccr4, stronger effect = lower value 0.0688 | locus YAL026C, strain drs2, stronger effect = lower value 0.0657 | locus YAL030W, strain snc1, stronger effect = lower value 0.0593 | locus YBL061C, strain skt5, stronger effect = lower value 0.0642 | locus YBR009C, strain hhf1, stronger effect = lower value 0.0641 | locus YBR021W, strain FUR4, stronger effect = lower value 0.749 | locus YBR023C, strain chs3, stronger effect = lower value 0.0641 | locus YBR171W, strain sec66, stronger effect = lower value 0.0804 | locus YBR231C, strain swc5, stronger effect = lower value 0.0684 | locus YBR279W, strain paf1, stronger effect = lower value 0.0627 | locus YCL011C, strain gbp2, stronger effect = lower value 0.0631 | locus YCL016C, strain dcc1, stronger effect = lower value 0.0699 | locus YCL069W, strain vba3, stronger effect = lower value 0.0614 | locus YCR088W, strain abp1, stronger effect = lower value 0.0617 | locus YDL005C, strain med2, stronger effect = lower value 0.0736 | locus YDL040C, strain nat1, stronger effect = lower value 0.0719 | locus YDR001C, strain nth1, stronger effect = lower value 0.0593 | locus YDR069C, strain doa4, stronger effect = lower value 0.0664 | locus YDR137W, strain rgp1, stronger effect = lower value 0.0931 | locus YDR159W, strain sac3, stronger effect = lower value 0.1 | locus YDR195W, strain ref2 0.158 | locus YDR297W, strain sur2, stronger effect = lower value 0.0635 | locus YDR334W, strain swr1, stronger effect = lower value 0.0662 | locus YDR335W, strain msn5, stronger effect = lower value 0.0594 | locus YDR392W, strain spt3, stronger effect = lower value 0.0804 | locus YEL003W, strain gim4, stronger effect = lower value 0.0568 | locus YEL037C, strain rad23, stronger effect = lower value 0.0591 | locus YEL061C, strain CIN8 (second series), stronger effect = lower value 0.0651 | locus YER015W, strain faa2, stronger effect = lower value 0.0671 | locus YER016W, strain bim1, stronger effect = lower value 0.0697 | locus YER111C, strain swi4, stronger effect = lower value 0.0727 | locus YER155C, strain BEM2 (second series), stronger effect = lower value 0.0937 | locus YFR010W, strain ubp6, stronger effect = lower value 0.0726 | locus YGL167C, strain pmr1, stronger effect = lower value 0.837 | locus YGL173C, strain kem1, stronger effect = lower value 0.0679 | locus YGL227W, strain vid30, stronger effect = lower value 0.0676 | locus YGL240W, strain doc1, stronger effect = lower value 0.0832 | locus YGL253W, strain hxk2, stronger effect = lower value 0.058 | locus YHR013C, strain ard1, stronger effect = lower value 0.119 | locus YHR027C, strain rpn1, stronger effect = lower value 0.0623 | locus YHR079C, strain IRE1, stronger effect = lower value 0.167 | locus YHR142W, strain chs7, stronger effect = lower value 0.0755 | locus YJL092W, strain hpr5, stronger effect = lower value 0.0645 | locus YJL095W, strain BCK1 (second series), stronger effect = lower value 0.0585 | locus YJL115W, strain asf1, stronger effect = lower value 0.0787 | locus YJL129C, strain trk1, stronger effect = lower value 0.079 | locus YJL154C, strain vps35, stronger effect = lower value 0.0655 | locus YJL164C, strain tpk1, stronger effect = lower value 0.0649 | locus YJL166W, strain qcr8, stronger effect = lower value 0.0654 | locus YJL187C, strain SWE1, stronger effect = lower value 0.0616 | locus YJR066W, strain TOR1, stronger effect = lower value 0.791 | locus YKL160W, strain elf1, stronger effect = lower value 0.0818 | locus YKR001C, strain vps1, stronger effect = lower value 0.686 | locus YKR026C, strain gcn3, stronger effect = lower value 0.0715 | locus YKR091W, strain srl3, stronger effect = lower value 0.0677 | locus YLL001W, strain dnm1, stronger effect = lower value 0.064 | locus YLL026W, stronger effect = lower value 0.059 | locus YLL041C, strain sdh2, stronger effect = lower value 0.0644 | locus YLR027C, strain aat2, stronger effect = lower value 0.0617 | locus YLR113W, strain HOG1, stronger effect = lower value 0.166 | locus YLR221C, strain rsa3, stronger effect = lower value 0.0654 | locus YLR258W, strain gsy2, stronger effect = lower value 0.0637 | locus YLR262C, strain YPT6 (second series), stronger effect = lower value 0.0738 | locus YLR320W, strain mms22, stronger effect = lower value 0.08 | locus YLR342W, strain FKS1, stronger effect = lower value 0.0831 | locus YLR357W, strain rsc2, stronger effect = lower value 0.132 | locus YLR370C, strain arc18, stronger effect = lower value 0.0619 | locus YLR384C, strain iki3, stronger effect = lower value 0.0611 | locus YML120C, strain ndi1, stronger effect = lower value 0.0599 | locus YMR058W, strain fet3, stronger effect = lower value 0.0666 | locus YMR125W, strain sto1, stronger effect = lower value 0.0985 | locus YMR129W, stronger effect = lower value 0.0605 | locus YMR205C, strain PFK2, stronger effect = lower value 0.112 | locus YMR231W, strain pep5, stronger effect = lower value 0.0717 | locus YNL071W, strain lat1, stronger effect = lower value 0.0629 | locus YNL183C, strain NPR1, stronger effect = lower value 0.73 | locus YNL209W, strain ssb2, stronger effect = lower value 0.0644 | locus YNL248C, strain rpa49, stronger effect = lower value 0.0829 | locus YNL322C, strain KRE1 (second series), stronger effect = lower value 0.0768 | locus YNR049C, strain mso1, stronger effect = lower value 0.0601 | locus YOR001W, strain rrp6, stronger effect = lower value 0.0755 | locus YOR070C, strain gyp1, stronger effect = lower value 0.0589 | locus YOR080W, strain dia2, stronger effect = lower value 0.0709 | locus YOR083W, strain WHI5, stronger effect = lower value 0.0783 | locus YOR106W, strain vam3, stronger effect = lower value 0.0737 | locus YOR231W, strain MKK1, stronger effect = lower value 0.451 | locus YOR265W, strain rbl2, stronger effect = lower value 0.0618 | locus YOR270C, strain vph1, stronger effect = lower value 0.103 | locus YOR290C, strain snf2, stronger effect = lower value 0.0712 | locus YPL051W, strain arl3, stronger effect = lower value 0.0738 | locus YPL078C, strain atp4, stronger effect = lower value 0.0749 | locus YPL106C, strain sse1, stronger effect = lower value 0.108 | locus YPL240C, strain hsp82, stronger effect = lower value 0.0673 | locus YPL256C, strain CLN2, stronger effect = lower value 0.347
0.912 (inactive) and 0.258 (active): locus YJL095W, strain BCK1, stronger effect = lower value
inactive: locus YAL013W, strain DEP1, stronger effect = lower value 0.983 | locus YBR229C, strain ROT2, stronger effect = lower value 1.02 | locus YCL029C, strain bik1, stronger effect = lower value 0.986 | locus YDL035C, strain GPR1, stronger effect = lower value 1.01 | locus YDL074C, strain BRE1, stronger effect = lower value 0.954 | locus YDL101C, strain DUN1, stronger effect = lower value 0.988 | locus YDL134C, strain PPH21, stronger effect = lower value 0.995 | locus YDL185W, strain tfp1, stronger effect = lower value 1 | locus YDL192W, strain arf1, stronger effect = lower value 0.976 | locus YDR101C, strain arx1, stronger effect = lower value 0.991 | locus YDR150W, strain NUM1, stronger effect = lower value 1 | locus YDR162C, strain NBP2, stronger effect = lower value 0.911 | locus YDR318W, strain mcm21, stronger effect = lower value 0.997 | locus YDR388W, stronger effect = lower value 1 | locus YDR502C, strain sam2, stronger effect = lower value 0.988 | locus YEL061C, strain CIN8, stronger effect = lower value 0.999 | locus YER110C, stronger effect = lower value 0.992 | locus YER155C, strain BEM2, stronger effect = lower value 1.03 | locus YER167W, strain BCK2, stronger effect = lower value 1.02 | locus YGL078C, strain dbp3, stronger effect = lower value 0.988 | locus YGL086W, strain mad1, stronger effect = lower value 0.984 | locus YGL248W, strain PDE1, stronger effect = lower value 0.99 | locus YGR078C, strain PAC10, stronger effect = lower value 0.917 | locus YGR135W, strain pre9, stronger effect = lower value 0.994 | locus YGR252W, strain gcn5, stronger effect = lower value 0.98 | locus YHR079C, strain IRE1 (second series), stronger effect = lower value 0.991 | locus YHR094C, strain hxt1, stronger effect = lower value 0.985 | locus YHR129C, strain ARP1, stronger effect = lower value 0.994 | locus YHR200W, strain rpn10, stronger effect = lower value 0.993 | locus YIL066C, strain RNR3, stronger effect = lower value 0.994 | locus YIL073C, strain SPO22, stronger effect = lower value 0.865 | locus YIL125W, strain kgd1, stronger effect = lower value 0.991 | locus YIR030C, strain dcg1, stronger effect = lower value 0.985 | locus YJL134W, strain LCB3, stronger effect = lower value 1 | locus YJL168C, strain set2, stronger effect = lower value 0.999 | locus YJL187C, strain SWE1 (second series), stronger effect = lower value 0.989 | locus YJR043C, strain POL32, stronger effect = lower value 1.03 | locus YKL009W, strain mrt4, stronger effect = lower value 0.965 | locus YKL068W, stronger effect = lower value 1.01 | locus YKL085W, strain MDH1 (second series), stronger effect = lower value 1 | locus YKL085W, strain MDH1, stronger effect = lower value 1 | locus YLR039C, strain RIC1, stronger effect = lower value 0.781 | locus YLR058C, strain SHM2, stronger effect = lower value 0.996 | locus YLR102C, strain apc9, stronger effect = lower value 0.992 | locus YLR262C, strain YPT6, stronger effect = lower value 0.832 | locus YLR268W, strain sec22, stronger effect = lower value 0.974 | locus YLR330W, strain CHS5, stronger effect = lower value 0.993 | locus YLR342W, strain FKS1 (second series), stronger effect = lower value 0.998 | locus YLR371W, strain rom2, stronger effect = lower value 0.992 | locus YLR418C, strain cdc73, stronger effect = lower value 0.871 | locus YML016C, strain PPZ1, stronger effect = lower value 1.01 | locus YML032C, strain rad52, stronger effect = lower value 0.99 | locus YML124C, strain tub3, stronger effect = lower value 0.989 | locus YMR078C, strain ctf18, stronger effect = lower value 0.986 | locus YMR223W, strain ubp8, stronger effect = lower value 0.989 | locus YMR263W, strain SAP30, stronger effect = lower value 0.991 | locus YMR307W, strain GAS1, stronger effect = lower value 1.06 | locus YNL067W, strain RPL9B, stronger effect = lower value 0.977 | locus YNL233W, strain BNI4, stronger effect = lower value 0.984 | locus YNL250W, strain rad50, stronger effect = lower value 0.989 | locus YNL271C, strain bni1, stronger effect = lower value 0.978 | locus YNL298W, strain CLA4, stronger effect = lower value 1.01 | locus YNL307C, strain MCK1, stronger effect = lower value 0.937 | locus YNR052C, strain pop2, stronger effect = lower value 0.99 | locus YOL006C, strain TOP1, stronger effect = lower value 0.864 | locus YOL012C, strain htz1 1.63 | locus YOL147C, strain pex11, stronger effect = lower value 0.985 | locus YOR061W, strain CKA2, stronger effect = lower value 1.01 | locus YOR069W, strain VPS5, stronger effect = lower value 1.01 | locus YOR136W, strain idh2, stronger effect = lower value 0.986 | locus YOR144C, strain elg1, stronger effect = lower value 0.996 | locus YOR184W, strain ser1, stronger effect = lower value 0.954 | locus YOR316C, strain cot1, stronger effect = lower value 0.992 | locus YPL055C, strain LGE1, stronger effect = lower value 0.98 | locus YPL241C, strain CIN2, stronger effect = lower value 1 | locus YPR119W, strain clb2, stronger effect = lower value 0.984 | locus YPR141C, strain kar3, stronger effect = lower value 0.988 | locus YPR163C, strain tif3, stronger effect = lower value 0.981 | locus YPR167C, strain met16, stronger effect = lower value 1.01 | strain wtn01, stronger effect = lower value 0.997
